Measurements taken from PMC5913336, “True equilibrium measurement of transcription factor-DNA binding affinities using automated polarization microscopy”.

These sequences were tested against T1, Br (Drosophila melanogaster, UniProt Q24206 697-775) (assay: FP; 33 mM phosphate pH 7.0, 90 mM NaCl, 0.01% Tween 20, 0.1 mM DTT, 0.5% agarose; room temperature). Details: tags: N-GST (pGEX-6P-1, kept); dsDNA, one strand shown.
T1 sequence: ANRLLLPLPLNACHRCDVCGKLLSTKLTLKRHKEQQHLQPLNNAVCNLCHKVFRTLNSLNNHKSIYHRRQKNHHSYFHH

Sequence | binding signal
GGAACTAGAAAAC | 4.4 Kd / Kd of best base at the position
GGAATTAGAAAAA | 1.22 Kd / Kd of best base at the position
GGAATTAGATAAC | 1.59 Kd / Kd of best base at the position
GGAATAAGAAAAC | > 1590 Kd / Kd of best base at the position
GGAATTAGTAAAC | 6.81 Kd / Kd of best base at the position
GGATTTAGAAAAC | 2.42 Kd / Kd of best base at the position
GGAATTAGAAAAT | 1.5 Kd / Kd of best base at the position

These sequences were tested against T2, Hb (Drosophila melanogaster, UniProt P05084 225-364) in the same assay as above. Details: tags: N-GST (pGEX-6P-1, kept); dsDNA, one strand shown.
T2 sequence: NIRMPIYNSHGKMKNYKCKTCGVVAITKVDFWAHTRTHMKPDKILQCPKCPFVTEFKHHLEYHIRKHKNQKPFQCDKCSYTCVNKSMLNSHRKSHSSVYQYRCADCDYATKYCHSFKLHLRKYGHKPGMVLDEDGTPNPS

Sequence | binding signal | Kd [nM]
AGGTTTTTAGGC | 1.26 Kd / Kd of best base at the position | 
ACTTTTTTAGGC | 1.03 Kd / Kd of best base at the position | 
AGTTTTTTAGAC | 1.59 Kd / Kd of best base at the position | 
AGTTTTCTAGGC | 15 Kd / Kd of best base at the position | 
AGTTTTTTACGC | 1.61 Kd / Kd of best base at the position | 
AGTTTTTTAAGC | 1.31 Kd / Kd of best base at the position | 
AGTTTTTTAGGG | 1.25 Kd / Kd of best base at the position | 
AGTTTTTTATGC | 1.04 Kd / Kd of best base at the position | 
AGATTTTTAGGC | 3.22 Kd / Kd of best base at the position | 
AGTTTTTTAGGA | 1.46 Kd / Kd of best base at the position | 
AGTTTTGTAGGC | 9.72 Kd / Kd of best base at the position | 
AGTTTTTTCGGC | 5.64 Kd / Kd of best base at the position | 
AGTTTTTGAGGC | 8.32 Kd / Kd of best base at the position | 
GGTTTTTTAGGC | 1.46 Kd / Kd of best base at the position | 
AGTATTTTAGGC | 8.15 Kd / Kd of best base at the position | 
TGTTTTTTAGGC | 1.1 Kd / Kd of best base at the position | 

Sequence | binding signal | Kd [nM]
AGTTTTATAGGC | 9.8 Kd / Kd of best base at the position | 
AGTTTTTTAGGC |  | ~12.5
AGTTTTTTAGTC | 1.14 Kd / Kd of best base at the position | 
AGCTTTTTAGGC | 2.23 Kd / Kd of best base at the position | 
AGTCTTTTAGGC | 8.66 Kd / Kd of best base at the position | 
AGTTTTTCAGGC | 10.3 Kd / Kd of best base at the position | 
AGTTTATTAGGC | 11 Kd / Kd of best base at the position | 
AGTTTTTAAGGC | 9.25 Kd / Kd of best base at the position | 
AGTTTTTTTGGC | 6.04 Kd / Kd of best base at the position | 
CGTTTTTTAGGC | 1.23 Kd / Kd of best base at the position | 
AGTTCTTTAGGC | 13.1 Kd / Kd of best base at the position | 
AGTGTTTTAGGC | 6.19 Kd / Kd of best base at the position | 
AGTTGTTTAGGC | 9.25 Kd / Kd of best base at the position | 
AGTTATTTAGGC | 10.2 Kd / Kd of best base at the position | 
AGTTTTTTAGGT | 1.01 Kd / Kd of best base at the position | 
AATTTTTTAGGC | 1.04 Kd / Kd of best base at the position | 
